# Inconclusive results are not listed. Where a call stands in place of a potency, no number is given. Calls of active or inactive are those of the source. Unless noted, calls follow the shape of the dose curve; as a rule, active = well fitted curve in the direction sought with a large enough effect in the repeat runs; inconclusive = weak or mixed curves; inactive = no such curve, though single readings can be large; an effect the other way counts as inactive or inconclusive.
# Legend:
# [1] = molecular target: Aryl hydrocarbon receptor (Homo sapiens) (UniProt P35869); test: qHTS assay to identify small molecule that activate the aryl hydrocarbon receptor (AhR) signaling pathway (AID 743085); also: nearly all actives have a fitted effect of over 15% in size; also: potency is read from the fitted curve at half-maximal effect;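 as to activation: HG2L7.5c1 human HepG2 liver cells with stably integrated DRE-driven firefly reporter; series mostly up to about 70 µM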
# Chain of Aryl hydrocarbon receptor (Homo sapiens) (P35869 whole entry, looked up): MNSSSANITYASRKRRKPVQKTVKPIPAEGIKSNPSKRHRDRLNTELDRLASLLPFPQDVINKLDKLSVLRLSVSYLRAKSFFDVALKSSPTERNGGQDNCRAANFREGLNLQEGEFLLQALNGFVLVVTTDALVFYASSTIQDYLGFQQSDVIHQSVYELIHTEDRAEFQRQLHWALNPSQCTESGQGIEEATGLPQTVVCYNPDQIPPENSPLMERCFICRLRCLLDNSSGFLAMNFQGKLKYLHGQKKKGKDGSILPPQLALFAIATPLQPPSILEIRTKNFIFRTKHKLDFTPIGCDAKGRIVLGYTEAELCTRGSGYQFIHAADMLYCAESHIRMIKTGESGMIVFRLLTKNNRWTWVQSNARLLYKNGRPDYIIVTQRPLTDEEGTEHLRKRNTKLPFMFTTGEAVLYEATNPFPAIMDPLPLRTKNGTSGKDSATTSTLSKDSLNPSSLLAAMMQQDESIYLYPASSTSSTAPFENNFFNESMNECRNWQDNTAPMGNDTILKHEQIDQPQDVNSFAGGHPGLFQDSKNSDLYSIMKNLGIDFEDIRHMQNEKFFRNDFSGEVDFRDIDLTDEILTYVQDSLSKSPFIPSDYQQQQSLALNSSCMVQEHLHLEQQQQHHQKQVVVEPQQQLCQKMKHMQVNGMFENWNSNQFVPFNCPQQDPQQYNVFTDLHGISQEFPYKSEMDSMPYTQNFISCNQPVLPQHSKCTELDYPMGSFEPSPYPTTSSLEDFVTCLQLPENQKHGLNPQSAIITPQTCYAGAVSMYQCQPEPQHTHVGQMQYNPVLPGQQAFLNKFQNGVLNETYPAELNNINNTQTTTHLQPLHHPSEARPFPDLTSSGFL
# Outline: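 Reporter assay in engineered HepG2 line HG2L7.5c1, whose plasmid carries twenty dioxin responsive elements upstream of firefly luciferase. Treatment lasted 24 h at 37C; ONE-Glo luminescence gauged induction.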
# [2] = qHTS assay to identify small molecule that activate the aryl hydrocarbon receptor (AhR) signaling pathway - cell viability counter screen (AID 743086); also: nearly all actives have a fitted effect of over 45% in size; also: potency is read from the fitted curve at half-maximal effect
# Outline: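 HepG2-AhR-luc (HG2L7.5c1) cells, 4000/well, treated 24 h at 37 C with compound; viability measured as CellTiter-Fluor fluorescence after 30 min in the same wells as the luciferase read.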
# [3] = molecular target: Peroxisome proliferator-activated receptor gamma (Homo sapiens) (UniProt P37231); test: qHTS assay to identify small molecule agonists of the peroxisome proliferator-activated receptor gamma (PPARg) signaling pathway (AID 743094; active = well fitted activation curve with a large enough effect in the signal ratio in the repeat runs, not every such curve was filed as active; the % refers to the signal ratio)
# Chain of Peroxisome proliferator-activated receptor gamma (Homo sapiens) (P37231 whole entry, looked up): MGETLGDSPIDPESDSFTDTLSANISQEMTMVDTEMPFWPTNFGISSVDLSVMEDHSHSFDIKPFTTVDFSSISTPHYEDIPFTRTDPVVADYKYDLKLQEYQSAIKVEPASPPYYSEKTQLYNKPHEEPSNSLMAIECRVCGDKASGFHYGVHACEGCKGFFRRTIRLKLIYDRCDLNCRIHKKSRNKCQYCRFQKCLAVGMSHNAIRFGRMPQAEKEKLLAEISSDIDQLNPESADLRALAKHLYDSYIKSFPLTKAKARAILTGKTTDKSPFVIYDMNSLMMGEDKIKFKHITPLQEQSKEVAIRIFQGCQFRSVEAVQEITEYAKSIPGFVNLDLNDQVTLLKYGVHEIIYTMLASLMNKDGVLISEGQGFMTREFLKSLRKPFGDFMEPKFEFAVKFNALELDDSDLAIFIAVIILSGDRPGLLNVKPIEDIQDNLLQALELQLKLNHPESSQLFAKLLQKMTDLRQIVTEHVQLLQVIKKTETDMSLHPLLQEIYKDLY
# Outline: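 Fluorescence-based beta-lactamase readout in HEK293H PPARg UAS-bla cells after 17 h compound exposure (37C) and 1 h B/G FRET substrate incubation at room temperature.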
# [4] = qHTS assay to identify small molecule antagonists of the peroxisome proliferator-activated receptor gamma (PPARg) signaling pathway - cell viability counter screen (AID 743194); also: nearly all actives have a fitted effect of over 55% in size
# Outline: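 Cytotoxicity counter screen in PPARg-bla HEK293H cells, same wells as reporter assay. Compounds plus 50 nM rosiglitazone (final) for 17 h at 37 C, then viability read by CellTiter-Glo luminescence.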
# [5] = qHTS assay for small molecule agonists of the antioxidant response element (ARE) signaling pathway (AID 743202; active = well fitted activation curve with a large enough effect in the signal ratio in the repeat runs, not every such curve was filed as active; the % refers to the signal ratio; also: potency is read from the fitted curve at half-maximal effect)
# Outline: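 HepG2 ARE-bla reporter line, 2,000 cells/well; 5 h preincubation 37 C/5% CO2; compound (DMSO) 16 h 37 C; B/G FRET substrate 2 h RT; fluorescence intensity.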
# [6] = qHTS assay for small molecule agonists of the antioxidant response element (ARE) signaling pathway - cell viability counter screen (AID 743203; calls by dose curve; also: nearly all actives have a fitted effect of over 55% in size; also: potency is read from the fitted curve at half-maximal effect)
# Outline: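 Parallel cytotoxicity read-out for the ARE-bla screen: HepG2 reporter cells, 16 hrs with compounds, then CellTiter-Glo luminescence.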
# [7] = qHTS assay for small molecule activators of the heat shock response signaling pathway - cell viability counter screen (AID 743209); also: nearly all actives have a fitted effect of over 50% in size; also: potency is read from the fitted curve at half-maximal effect
# Outline: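 To flag cytotoxic compounds, HSE-bla HeLa cells plated at 1500 cells/well were dosed for 5 h at 37 C, followed by the reporter FRET read and then CellTiter-Glo, with luminescence recorded 30 min after reagent addition.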
# [8] = qHTS assay for small molecule activators of the heat shock response signaling pathway (AID 743210; active = well fitted activation curve with a large enough effect in the signal ratio in the repeat runs, with a control signal flat, not every such curve was filed as active; the % refers to the signal ratio;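 also: HeLa cells with beta-lactamase reporter driven by heat shock elements; series mostly up to about 63 µM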)
# Outline: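 Beta-lactamase reporter read-out: FRET substrate fluorescence after 2.5 h at RT, following 5 h compound treatment at 37 C of HeLa cells carrying HSE-driven bla reporter; quantitative HTS format.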
# [9] = qHTS assay to identify small molecule antagonists of the peroxisome proliferator-activated receptor delta (PPARd) signaling pathway - cell viability counter screen (AID 743213); also: nearly all actives have a fitted effect of over 50% in size; also: potency is read from the fitted curve at half-maximal effect
# Outline: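 PPARd-bla HEK293H cells (3000/well) got compound plus 300 nM L165041 agonist for 17 h at 37 C. Viability in the same wells came from CellTiter-Glo luminescence after 30 min at room temperature.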
# [10] = molecular target: Bile acid receptor (Homo sapiens) (UniProt Q96RI1); test: qHTS assay to identify small molecule antagonists of the farnesoid-X-receptor (FXR) signaling pathway (AID 743217; active = well fitted inhibition curve with a large enough effect in the signal ratio in the repeat runs, not every such curve was filed as active; the % refers to the signal ratio)
# Chain of Bile acid receptor (Homo sapiens) (Q96RI1 whole entry, looked up): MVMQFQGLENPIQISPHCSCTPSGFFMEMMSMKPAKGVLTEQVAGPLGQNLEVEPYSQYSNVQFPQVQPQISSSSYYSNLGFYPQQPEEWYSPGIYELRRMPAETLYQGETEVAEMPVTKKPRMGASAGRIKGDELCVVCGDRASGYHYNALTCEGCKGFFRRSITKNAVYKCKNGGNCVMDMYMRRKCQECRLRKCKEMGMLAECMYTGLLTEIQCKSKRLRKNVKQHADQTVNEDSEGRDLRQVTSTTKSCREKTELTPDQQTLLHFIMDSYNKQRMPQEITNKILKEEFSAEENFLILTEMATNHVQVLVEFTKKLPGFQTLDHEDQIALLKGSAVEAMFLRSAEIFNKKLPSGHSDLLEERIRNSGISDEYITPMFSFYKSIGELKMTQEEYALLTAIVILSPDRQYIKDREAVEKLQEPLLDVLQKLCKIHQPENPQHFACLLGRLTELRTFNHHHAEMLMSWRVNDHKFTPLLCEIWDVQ
# Outline: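 Quantitative HTS, beta-lactamase reporter format: FXR-UAS-bla HEK 293T cells co-treated 16 h at 37 °C with compounds and 50 uM final chenodeoxycholic acid, then read by B/G FRET fluorescence.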
# [11] = qHTS assay to identify small molecule agonists of the farnesoid-X-receptor (FXR) signaling pathway - cell viability counter screen (AID 743218); also: nearly all actives have a fitted effect of over 45% in size; also: potency is read from the fitted curve at half-maximal effect
# Outline: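 Same-well cytotoxicity check on FXR-UAS-bla HEK 293T cells: 5 h attachment, 16 h compound at 37 C, CellTiter-Glo luminescence read at room temperature after 30 min.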
# [12] = molecular target: Bile acid receptor (Homo sapiens) (UniProt Q96RI1); test: qHTS assay to identify small molecule agonists of the farnesoid-X-receptor (FXR) signaling pathway (AID 743220; active = well fitted activation curve with a large enough effect in the signal ratio in the repeat runs, not every such curve was filed as active; the % refers to the signal ratio)
# Outline: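 FXR-UAS-bla HEK 293T cells carrying a UAS-driven beta-lactamase reporter were plated for 5 h at 37C/5% CO2, then exposed to DMSO-dissolved Tox21 10K compounds for 16 h at 37C. A LiveBLAzer B/G FRET substrate was loaded for 2 h at room temperature before fluorescence reading.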
# [13] = molecular target: Vitamin D3 receptor (Homo sapiens) (UniProt P11473); test: qHTS assay to identify small molecule agonists of the vitamin D receptor (VDR) signaling pathway (AID 743222; calls by dose curve)
# Chain of Vitamin D3 receptor (Homo sapiens) (P11473 whole entry, looked up): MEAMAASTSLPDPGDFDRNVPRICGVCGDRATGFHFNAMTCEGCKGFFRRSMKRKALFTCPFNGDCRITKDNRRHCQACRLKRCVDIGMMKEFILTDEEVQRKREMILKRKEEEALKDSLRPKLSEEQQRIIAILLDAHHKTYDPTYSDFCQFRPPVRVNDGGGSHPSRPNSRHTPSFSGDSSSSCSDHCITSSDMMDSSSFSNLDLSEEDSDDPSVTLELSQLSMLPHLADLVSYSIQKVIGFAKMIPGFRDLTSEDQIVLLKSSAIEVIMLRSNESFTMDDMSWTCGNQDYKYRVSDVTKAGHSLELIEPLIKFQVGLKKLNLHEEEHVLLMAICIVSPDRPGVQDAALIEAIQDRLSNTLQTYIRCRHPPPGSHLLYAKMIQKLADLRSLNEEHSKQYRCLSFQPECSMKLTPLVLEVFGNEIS
# Outline: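 Using LiveBLAzer B/G FRET detection, agonism was scored in VDR-bla cells exposed overnight (16 h, 37C) to DMSO-dissolved compounds; substrate incubation was 2 h at room temperature.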
# [14] = molecular target: Vitamin D3 receptor (Homo sapiens) (UniProt P11473); test: qHTS assay to identify small molecule antagonists of the vitamin D receptor (VDR) signaling pathway (AID 743223; active = well fitted inhibition curve with a large enough effect in the signal ratio in the repeat runs, not every such curve was filed as active; the % refers to the signal ratio)
# Outline: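 After VDR-bla cells are plated and left 4 h at 37C, DMSO-dissolved compounds and 3 nM (final) calcitriol agonist are added. Incubation continues 16 h at 37C; FRET beta-lactamase substrate then develops 2 h at room temperature.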
# [15] = qHTS assay to identify small molecule agonists of the vitamin D receptor (VDR) signaling pathway - cell viability counter screen (AID 743224); also: nearly all actives have a fitted effect of over 50% in size; also: potency is read from the fitted curve at half-maximal effect
# Outline: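 Counter screen for cytotoxicity: VDR-bla cells at 2,000 cells/well, 16 h compound exposure, then CellTiter-Glo luminescence after the beta-lactamase measurement.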
# [16] = molecular target: Peroxisome proliferator-activated receptor delta (Homo sapiens) (UniProt Q03181); test: qHTS assay to identify small molecule agonists of the peroxisome proliferator-activated receptor delta (PPARd) signaling pathway (AID 743212; calls by dose curve)
# Chain of Peroxisome proliferator-activated receptor delta (Homo sapiens) (Q03181 whole entry, looked up): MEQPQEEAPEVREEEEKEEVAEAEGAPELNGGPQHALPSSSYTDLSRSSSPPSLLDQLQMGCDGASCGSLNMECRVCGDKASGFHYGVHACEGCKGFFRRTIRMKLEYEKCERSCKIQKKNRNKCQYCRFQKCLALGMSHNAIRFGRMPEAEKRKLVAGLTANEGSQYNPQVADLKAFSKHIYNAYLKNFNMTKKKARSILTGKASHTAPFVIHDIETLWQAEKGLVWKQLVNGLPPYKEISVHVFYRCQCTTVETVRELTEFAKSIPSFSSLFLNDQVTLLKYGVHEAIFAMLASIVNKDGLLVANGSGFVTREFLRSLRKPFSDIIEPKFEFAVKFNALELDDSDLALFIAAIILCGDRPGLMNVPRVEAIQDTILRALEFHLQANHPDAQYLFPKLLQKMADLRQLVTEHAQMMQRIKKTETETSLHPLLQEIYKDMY
# Outline: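 Read-out: beta-lactamase FRET fluorescence after 2 h room-temperature incubation with LiveBLAzer B/G substrate. Cells were HEK293H carrying a UAS-bla reporter for PPARd, treated at 37 C with DMSO-dissolved compounds.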
# [17] = molecular target: Peroxisome proliferator-activated receptor delta (Homo sapiens) (UniProt Q03181); test: qHTS assay to identify small molecule antagonists of the peroxisome proliferator-activated receptor delta (PPARd) signaling pathway (AID 743215; active = well fitted inhibition curve with a large enough effect in the signal ratio in the repeat runs, not every such curve was filed as active; the % refers to the signal ratio;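 also: cells stimulated with agonist L165041 at 300 nM final during compound exposure; series mostly up to about 62 µM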)
# Outline: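 Screen format: qHTS, antagonist mode. HEK293H PPARd-bla cells received compound and 300 nM L165041 (final), 17 h, 37 C. Beta-lactamase detected via FRET substrate fluorescence, 2 h, room temperature.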
# [18] = qHTS assay to identify small molecule antagonists of the farnesoid-X-receptor (FXR) signaling pathway - cell viability counter screen (AID 743221; active = well fitted cell-killing curve with a large enough effect in the repeat runs, not every such curve was filed as active; also: nearly all actives have a fitted effect of over 50% in size)
# Outline: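 CellTiter-Glo, 30 min RT, luminescence; same wells as the LiveBLAzer FRET read. Cells: FXR-UAS-bla HEK 293T. Treatment: compound with chenodeoxycholic acid 50 uM final, 16 h at 37 C.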
# [19] = molecular target: Peroxisome proliferator-activated receptor gamma (Homo sapiens) (UniProt P37231); test: qHTS assay to identify small molecule antagonists of the peroxisome proliferator-activated receptor gamma (PPARg) signaling pathway (AID 743191; calls by dose curve; also: series mostly up to about 63 µM; nearly all actives have a fitted effect of over 30% in size)
# Outline: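 GeneBLAzer PPARg UAS-bla HEK293H cells, 5 h post-plating, exposed to compounds 17 h at 37C. LiveBLAzer B/G FRET substrate added for 1 h at room temperature; beta-lactamase reporter read by fluorescence intensity.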
# [20] = qHTS assay to identify small molecule agonists of the peroxisome proliferator-activated receptor delta (PPARd) signaling pathway - cell viability counter screen (AID 743211); also: nearly all actives have a fitted effect of over 55% in size
# Outline: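 Multiplexed format: after the 2 h room-temperature LiveBLAzer B/G FRET step, CellTiter-Glo was added to the same wells. Luminescence after 30 min gave cell viability; compound exposure was 17 h at 37C.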
SMILES,Potency [1],Potency [2],outcome [3],Potency [4],Potency [5],Potency [6],Potency [7],Potency [8],Potency [9],outcome [10],Potency [11],Potency [12],outcome [13],outcome [14],Potency [15],outcome [16],Potency [17],Potency [18],Potency [19],Potency [20]
C=C(C)C(=O)OCCC(F)(F)C(F)(F)C(F)(F)C(F)(F)C(F)(F)C(F)(F)F,inactive,inactive,inactive,inactive,inactive,inactive,inactive,inactive,inactive,inactive,inactive,inactive,inactive,inactive,inactive,–,–,–,–,–
CCCCOC(=O)CCCCC(=O)OCCCC,inactive,inactive,inactive,inactive,inactive,inactive,inactive,inactive,–,–,inactive,–,inactive,inactive,inactive,inactive,inactive,inactive,–,–
O=C(C(=O)c1ccco1)c1ccco1,inactive,inactive,inactive,–,–,inactive,inactive,inactive,–,–,inactive,–,inactive,inactive,–,inactive,inactive,inactive,inactive,inactive
N[C@@H](Cc1cc(I)c(O)c(I)c1)C(=O)O,inactive,inactive,inactive,inactive,inactive,inactive,inactive,inactive,inactive,–,inactive,–,inactive,inactive,inactive,inactive,inactive,inactive,–,inactive
O=CNNC=O,inactive,inactive,inactive,inactive,inactive,inactive,–,–,–,–,inactive,–,inactive,inactive,inactive,inactive,inactive,inactive,–,inactive
Cc1cc(CCC(=O)OCCOCCOCCOC(=O)CCc2cc(C)c(O)c(C(C)(C)C)c2)cc(C(C)(C)C)c1O,inactive,inactive,inactive,inactive,inactive,inactive,–,inactive,–,inactive,inactive,–,–,–,–,–,–,inactive,–,inactive
CC1CCc2nccnc21 (configuration not stated),inactive,inactive,inactive,inactive,inactive,inactive,inactive,inactive,–,–,inactive,inactive,inactive,inactive,inactive,inactive,inactive,–,–,inactive
CCN(CC)c1ccc(C(=C2C=CC(=[N+](CC)CC)C=C2)c2ccc(S(=O)(=O)O)cc2S(=O)(=O)[O-])cc1,inactive,19.3 µM (active),inactive,–,inactive,–,–,inactive,27.5 µM (active),–,–,–,–,inactive,–,inactive,inactive,inactive,inactive,–
Nc1ccc(F)cc1,inactive,inactive,inactive,inactive,inactive,inactive,–,inactive,inactive,–,inactive,–,inactive,inactive,inactive,inactive,–,inactive,–,inactive
CC(C)(C)S,inactive,inactive,inactive,inactive,inactive,inactive,–,–,inactive,inactive,inactive,inactive,–,–,inactive,inactive,inactive,inactive,–,inactive
CC[C@H]1OC(=O)[C@H](C)[C@@H](O[C@H]2C[C@@](C)(OC)[C@@H](O)[C@H](C)O2)[C@H](C)[C@@H](O[C@@H]2O[C@H](C)C[C@H](N(C)C)[C@H]2O)[C@](C)(O)C[C@@H](C)/C(=N\OCOCCOC)[C@H](C)[C@@H](O)[C@]1(C)O,inactive,inactive,inactive,inactive,inactive,inactive,inactive,–,inactive,inactive,inactive,inactive,inactive,inactive,inactive,inactive,–,–,–,–
O=C(O)CCS,inactive,inactive,inactive,inactive,inactive,inactive,–,inactive,inactive,inactive,inactive,inactive,inactive,inactive,inactive,inactive,inactive,inactive,–,inactive
Cc1ccc2c(c1)CCCN2,61.1 µM (active),inactive,inactive,inactive,inactive,inactive,inactive,inactive,–,–,–,–,–,–,inactive,inactive,inactive,inactive,–,inactive
COc1ccc(-c2cc(C(F)F)nn2-c2ccc(S(N)(=O)=O)cc2)cc1F,inactive,inactive,inactive,inactive,–,inactive,inactive,inactive,inactive,–,–,–,inactive,inactive,–,inactive,–,–,–,–
COC(C)(C)OC,inactive,inactive,inactive,inactive,inactive,inactive,–,inactive,–,inactive,inactive,–,inactive,inactive,inactive,inactive,–,inactive,–,inactive
CC(C)CC(O)CC(C)C,inactive,inactive,inactive,inactive,–,inactive,inactive,inactive,–,–,inactive,–,inactive,inactive,inactive,–,–,–,–,inactive
c1ccc2sc(SSc3nc4ccccc4s3)nc2c1,inactive,inactive,inactive,inactive,13 µM (active),inactive,inactive,–,inactive,inactive,inactive,inactive,inactive,inactive,inactive,inactive,inactive,inactive,–,–
CC1=C2[C@@H]([C@H](C)CC[C@H]2/C=C(\C)C(=O)O)[C@H](O)C1,inactive,inactive,inactive,inactive,inactive,inactive,–,–,inactive,inactive,inactive,inactive,–,–,inactive,inactive,inactive,inactive,–,inactive
CCCCCCC(O)CCOC(C)=O (configuration not stated),inactive,inactive,inactive,inactive,inactive,inactive,inactive,inactive,–,inactive,inactive,inactive,inactive,–,inactive,inactive,inactive,inactive,–,–
NC(=O)c1ccccc1[N+](=O)[O-],inactive,inactive,inactive,inactive,–,inactive,inactive,inactive,–,–,inactive,–,–,–,inactive,inactive,inactive,inactive,–,inactive
CCCC(=O)OC(=O)CCC,inactive,inactive,inactive,inactive,–,inactive,inactive,inactive,inactive,–,inactive,–,–,–,inactive,inactive,inactive,inactive,–,inactive
C[C@H](CS)C(=O)N1CCC[C@H]1C(=O)O,inactive,inactive,–,inactive,inactive,inactive,–,inactive,inactive,–,inactive,–,–,–,–,–,–,inactive,–,–
COc1cc(NCc2ccc3nc(N)nc(N)c3c2C)cc(OC)c1OC,29.8 µM (active),29.8 µM (active),–,–,–,0.0376 µM (active),inactive,inactive,–,–,–,inactive,inactive,inactive,0.15 µM (active),inactive,inactive,–,–,–
CCSC(=O)N(CC)CC,inactive,inactive,inactive,inactive,–,inactive,–,inactive,inactive,–,inactive,–,inactive,inactive,inactive,inactive,inactive,inactive,–,inactive
O=[N+]([O-])C1(Br)COCOC1,inactive,inactive,inactive,–,–,–,49 µM (active),–,–,–,inactive,inactive,inactive,–,–,–,–,inactive,–,–
CCN(CC)CCOc1ccccc1C(=O)CCc1ccccc1,inactive,inactive,–,inactive,–,inactive,–,inactive,–,inactive,11.9 µM (active),inactive,inactive,inactive,inactive,–,inactive,–,–,–

# Source: PubChem BioAssay (Tox21)
